This note sets out measurements from PubChem BioAssay (NCATS).

Inconclusive results are not listed. Active and inactive are the calls of the source. The call rests on the fitted dose curve; in most records, active means well fitted curve in the direction sought with a large enough effect; inconclusive means small, poorly fitted or top-dose-only effect, or another doubt; inactive means no such curve, though single readings can be large; an effect the other way counts as inactive or inconclusive.

Assay [1] can be described thus: Validation qHTS assay for inhibitors of Activation Induced Cytidine Deaminase (AID): UDG Counterscreen signal (AID 1347427). Further: potency means the concentration at half of the fitted maximal effect. The gist of the method:
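Counterscreen read of UDG activity (2 U/mL, 4/3x) in the FRET deamination format with AID (1 uM, 4/3x), DJC20/DJC23 substrates (250 nM, 4x), 4 h at room temperature. NaOH stop, fluorescence at 560 ex/665 em.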

Assay [2] addresses Single-stranded DNA cytosine deaminase (Homo sapiens) (UniProt Q9GZX7). The assay can be described thus: Validation qHTS assay for inhibitors of Activation Induced Cytidine Deaminase (AID): AID signal (AID 1347429). Further: potency means the concentration at half of the fitted maximal effect. The method, boiled down: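 AID and UDG were combined and compounds added at final up to 114 uM, then DJC20/DJC23 FRET substrate was added for 4 hr at room temperature. NaOH was then added for 30 min before fluorescence was read at 540/590 nm.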

A short description of assay [3]: Primary qHTS for inhibitors of La Crosse Virus (LACV) - induced cell death in SH-SY5Y cells (AID 1508616).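 Further: top concentration of the series differs between compounds; higher means more rescue of cells from virus-induced death.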 The gist of the method: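 Luminescent ATP readout (ATPLite 1step, 5 min room temperature) measured rescue from LACV-induced death after 6 days of infection at 0.01 MOI; normalized to infected DMSO wells and uninfected DMSO wells.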
In assay [4] the target is Calcium and integrin-binding protein 1 (Homo sapiens) (UniProt Q99828). The assay can be described thus: Validation qHTS for Identification of Calcium Integrin Binding protein 1 (CIB1) Competitor (AID 1508618). The method, boiled down:
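Fluorescence polarization with 1 uM CIB1-GST and 100 nM FITC-alphaIIb peptide in HEPES pH 7.4, NaCl, 5 mM CaCl2, Tween20. Compounds at up to 114 uM final, preincubated with protein 15 min; read after 15 min more at RT.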

The nature of assay [5]: Primary qHTS for small molecule stabilizers of the endoplasmic reticulum resident proteome: Secreted ER Calcium Modulated Protein (SERCaMP) assay (AID 1508630). The gist of the method: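 GLuc-SERCaMP-expressing SH-SY5Y cells, pretreated 16 h with compound, are challenged with thapsigargin to empty ER calcium stores; after 4 h, coelenterazine is added directly to the medium and luminescence is imaged.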

Sequence of Calcium and integrin-binding protein 1 (Homo sapiens) (Q99828 whole entry, looked up): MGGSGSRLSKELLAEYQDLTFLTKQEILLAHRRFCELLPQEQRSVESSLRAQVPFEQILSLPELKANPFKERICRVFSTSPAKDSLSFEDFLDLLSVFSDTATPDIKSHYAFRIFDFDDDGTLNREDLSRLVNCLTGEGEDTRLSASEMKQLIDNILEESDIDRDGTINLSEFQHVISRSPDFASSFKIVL
Sequence of Single-stranded DNA cytosine deaminase (Homo sapiens) (Q9GZX7 whole entry, looked up): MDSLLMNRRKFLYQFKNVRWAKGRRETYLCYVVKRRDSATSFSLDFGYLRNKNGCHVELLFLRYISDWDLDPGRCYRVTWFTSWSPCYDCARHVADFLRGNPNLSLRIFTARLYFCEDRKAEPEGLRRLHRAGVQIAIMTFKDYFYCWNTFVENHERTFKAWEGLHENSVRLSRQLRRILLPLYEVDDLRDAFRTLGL

For `COc1ccccc1N1CCN(CCN(C(=O)c2ccc(I)cc2)c2ccccn2)CC1`, the Potency entry in assay [1], in assay [2] and in assay [3] was “inactive” throughout.
For `CC(C)NC[C@@H](O)c1ccc(O)c(O)c1`, the Potency result in assay [1], in assay [2] and in assay [3] was “inactive” throughout.
For the compound `O=C1NC(=O)/C(=C/c2ccc3nccnc3c2)S1`, the Potency result in assay [1], in assay [2] and in assay [3] was “inactive” throughout.
`Nc1ncnc2c1c(I)cn2[C@@H]1C[C@H](N)[C@@H](O)[C@H]1O`: the Potency result in assay [1], in assay [2] and in assay [3] was “inactive” in each case.
For the compound `NC(=O)C1=CN(C2OC(COP(=O)(O)OP(=O)(O)OC[C@H]3O[C@@H](n4cnc5c(N)ncnc54)[C@H](OP(=O)(O)O)[C@@H]3O)C(O)C2O)C=CC1` (some centres undefined), the Potency entry in assay [1], in assay [2] and in assay [3] was “inactive” each time. In addition, the result in assay [4] was inactive.
With `N.N.O=C(O)C1(C(=O)O)CCC1.[Pt]`, the Potency entry in assay [1], in assay [2] and in assay [3] was “inactive” each time.
As for `CN1CCc2cc(O)c(O)cc2C(c2ccccc2)C1` (centres undefined), the Potency result in assay [1], in assay [2] and in assay [3] was “inactive” throughout.
On to `CCCCCCCCCCCCCCCCCC(=O)OC(CC(=O)O)C[N+](C)(C)C` (centres undefined), for which the Potency result in assay [1], in assay [2] and in assay [3] was “inactive” each time. Further, the result in assay [4] was inactive.
As to `NO`, in assay [1], the Potency was 56.2 µM (active). The Potency entry in assay [2] and in assay [3] was “inactive” throughout.
In the case of `OC[C@H]1O[C@@H](n2cnc3c(Nc4ccccc4)ncnc32)[C@H](O)[C@@H]1O`, the Potency entry in assay [1], in assay [2] and in assay [3] was “inactive” each time.
In the case of `CC(=O)SCC[N+](C)(C)C`, the Potency entry in assay [1], in assay [2] and in assay [3] was “inactive” throughout. Moreover, in assay [4], the outcome was inactive.
Turning to `O=C1NC(=O)/C(=C/c2ccc(-c3ccc(F)cc3O)o2)S1`, the Potency result in assay [1], in assay [2] and in assay [3] was “inactive” each time. The result in assay [4] was inactive.
For the compound `COc1cc2nc(N3CCN(C(=O)OCc4ccccc4)C(C(=O)NC(C)(C)C)C3)nc(N)c2cc1OC` (centres undefined), the Potency entry in assay [1], in assay [2] and in assay [3] was “inactive” each time.
With `CC(C)ON([C@@H](C(=O)NO)C(C)C)S(=O)(=O)c1ccc(-c2ccccc2)cc1`, the Potency result in assay [1] and in assay [2] was “inactive” in each case.
On to `CC(C)CC(NP(=O)(O)O[C@@H]1O[C@@H](C)[C@H](O)[C@@H](O)[C@H]1O)C(=O)NC(Cc1c[nH]c2ccccc12)C(=O)O` (some centres undefined), for which the Potency entry in assay [1], in assay [2] and in assay [3] was “inactive” throughout. Also, the outcome in assay [4] was inactive.
With `CCCCN1CCC(n2c(=O)[nH]c3ccccc32)CC1`, the Potency entry in assay [1], in assay [2] and in assay [3] was “inactive” in each case.
Turning to `N=C(N)SCCc1ccc(CCSC(=N)N)cc1`, the Potency entry in assay [1], in assay [2] and in assay [3] was “inactive” in each case.
As to `COc1cccc(C(=O)NCCN2CCN(c3ccc(Cl)cc3)CC2)c1`, the Potency entry in assay [1], in assay [2] and in assay [3] was “inactive” throughout. Also, the outcome in assay [4] was inactive.
For `O=C(CCCCCN1CCN(c2ccccc2-c2ccccc2)CC1)NC1CCCc2ccccc21` (centres undefined), the Potency result in assay [1], in assay [2] and in assay [3] was “inactive” in each case.
With `NC(=O)C(=O)O`, the Potency result in assay [1], in assay [2] and in assay [3] was “inactive” in each case. In addition, the outcome in assay [4] was inactive.
In the case of `O=C1C(SCCO)=C(SCCO)C(=O)c2ccccc21`, the Potency result in assay [1] was “inactive”. In assay [2], the Potency is 10 µM (active).
For the compound `CN1C2CC(OC(=O)[C@H](CO)c3ccccc3)CC1C1OC12` (some centres undefined), the Potency entry in assay [1], in assay [2] and in assay [3] was “inactive” in each case.
Regarding `C=CC(=O)c1ccc(CCCCCC)cc1`, the Potency result in assay [1], in assay [2] and in assay [3] was “inactive” throughout.
Regarding `CCCCCCCCCCCCCCCCCC(=O)NCC(COP(=O)([O-])OCC[N+](C)(C)C)OCC` (centres undefined), the Potency entry in assay [1] and in assay [2] was “inactive” throughout.
Consider `COc1ccccc1N1CCN(CCCCNS(=O)(=O)c2cccc3c(N(C)C)cccc23)CC1`, for which the Potency result in assay [1], in assay [2] and in assay [3] was “inactive” in each case.
`C[C@@H](NC(=O)/C(C#N)=C/c1ccc(O)c(O)c1)c1ccccc1`: the Potency result in assay [1], in assay [2] and in assay [3] was “inactive” throughout.
Regarding `NCCCCCCCCCCN`, the Potency result in assay [1], in assay [2] and in assay [3] was “inactive” in each case. Moreover, the result in assay [4] was inactive.
On to `CN1CCc2ccccc2Cc2[nH]c3ccccc3c2CC1`, for which the Potency entry in assay [1], in assay [2] and in assay [3] was “inactive” in each case.
On to `NC(CCCP(=O)(O)O)C(=O)O` (centres undefined), for which the Potency result in assay [1], in assay [2] and in assay [3] was “inactive” each time. The result in assay [4] was inactive.
Turning to `CCCn1c(=O)c2[nH]c(-c3ccc(OCC(=O)NCCN)cc3)nc2n(CCC)c1=O`, the Potency result in assay [1], in assay [2] and in assay [3] was “inactive” throughout.
Take `CC(=O)N[C@H](C(=O)O)C(C)(C)SN=O`: the Potency result in assay [1], in assay [2] and in assay [3] was “inactive” throughout. In addition, the outcome in assay [4] was inactive.
For `CCN(CC)c1ncnc2c1ncn2[C@@H]1O[C@H](COP(=O)(O)OP(=O)(O)C(Br)(Br)P(=O)(O)O)[C@@H](O)[C@H]1O`, the Potency result in assay [1], in assay [2] and in assay [3] was “inactive” each time. Also, the result in assay [4] was inactive.
With `O=C(c1ccc(OCCCc2cnc[nH]2)cc1)C1CC1`, the Potency entry in assay [1], in assay [2] and in assay [3] was “inactive” each time. Also, the result in assay [4] was inactive.
For the compound `N#C/C(=C\c1ccc(O)c(O)c1)C(=O)NCCCc1ccccc1`, the Potency entry in assay [1] and in assay [2] was “inactive” each time.
Regarding `N#C/C(=C\c1ccc(O)c(O)c1)C(=O)NCc1ccccc1`, the Potency result in assay [1] and in assay [2] was “inactive” in each case.
In the case of `Cc1nc2sccn2c(=O)c1CCN1CCC(=C(c2ccccc2)c2ccc(F)cc2)CC1`, the Potency result in assay [1], in assay [2] and in assay [3] was “inactive” throughout.
With `O=c1[nH]c2cc([N+](=O)[O-])c([N+](=O)[O-])cc2[nH]c1=O`, the Potency entry in assay [1], in assay [2], in assay [3] and in assay [5] was “inactive” throughout.
